Compounds with a hit are over-represented: about 1.4% of the library has one in this group of screens.
PfHsp40 yeast – restores yeast growth despite PfHsp40 toxicity; AID 504582; 0.68% of 340,000 active; growth rescue, % at 12.5 µM; S. cerevisiae expressing PfHsp40, growth rescue, ATP luminescence; in the data active = growth rescue above about 28%, passing the limit was not always enough;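 also: yeast W303a lacking pdr1 and pdr3 grown in galactose medium; growth measured after three days at 30 °C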
Sa ugtP lethal – growth inhibition of S. aureus ugtP deletion strain; S. aureus RN4220 ugtP deletion, OD600 growth, 16 h; growth inhibition, % (concentration not given with the values); 0.54% of 330,000 active; AID 1259309; in the data active = growth inhibition above about 68%;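 also: plate controls were untreated wells for no effect and antibiotic for full effect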
PrP UTR inh – inhibition of PrP 5' UTR reporter expression | cell-based PrP 5' UTR mRNA reporter, plate reader | inhibition, % (no concentration beside the values) | 0.35% of 340,000 active | AID 488862; in the data active = inhibition above about 52%; also: 0 = median of the neutral control wells
RN4220 kill – kills Staphylococcus aureus RN4220; S. aureus RN4220 growth, OD600, 16 h; inhibition, % (concentration not given with the values); 0.33% of 330,000 active; in the data active = inhibition above about 85%;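 also: plate controls were untreated cells for no effect and reference antibiotic for full effect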
BJeLR lethal – BJeLR cell viability loss; BJeLR (HRASV12) viability, CellTiter-Glo ATP luminescence, 48 h; inhibition, % (test concentration not listed); 0.17% of 300,000 active; AID 1554; in the data active = inhibition above about 50%
Y pestis TopoI – blocks Yersinia pestis topoisomerase I activity | Y. pestis Topo-I cleavage product accumulation, plate reader | activity, % at 10 µM | 0.064% of 360,000 active | AID 504884; in the data active = activity above about 50%, passing the limit was not always enough
Starred values were filed as active, the others as inactive; u = inconclusive; x = no result given.

SMILES	PfHsp40 yeast	Sa ugtP lethal	PrP UTR inh	RN4220 kill	BJeLR lethal	Y pestis TopoI
Cc1ccc(N(C(=O)CCl)C(C(=O)NC2CCCCC2)c2cccnc2)cc1C (stereo not drawn)	x	-4	x	16	101*	x
Cc1c(C(=O)NCCSCc2cccc(C(F)(F)F)c2)cnn1-c1ccc(F)cc1	101*	3	-18	-9	-1	16
CCC(=O)Nc1c2c(nn1-c1ccc(C)cc1C)CSC2	48*	-3	-21	3	-2	-5
O=[N+]([O-])c1cc([N+](=O)[O-])c2oc(-c3ccccc3)c(Br)c2c1O	10	93*	-27	92*	15	-25
COc1cc2c(c(OC)c1OC)-c1c(cc(OC)c(OC)c1OC)C[C@](C)(O)C(C)C2 (stereo partly drawn)	x	1	x	8	x	x
COc1cc(C(=O)NN=Cc2sc(N3CCOCC3)nc2-c2ccccc2)cc(OC)c1OC	x	7	x	-6	x	x
CCOc1ccc2nc3cc(NCc4ccc(OC)cc4)ccc3c(N)c2c1	-1	100*	8	101*	7	-31
C#CCNC(=O)C1=CC(C2CCCCC2)CC(OCc2ccc(CO)cc2)O1 (stereo not drawn)	x	-6	x	12	x	x
CC(C)CC(CC#N)N1CCN(Cc2ccccc2)CCC1=O (stereo not drawn)	x	-1	x	3	x	x
CCCOc1ccc(C=NNC(=O)c2ccc(Cn3cc([N+](=O)[O-])cn3)o2)cc1	x	-6	x	0	x	x
CCSc1nc(-c2ccccc2)nc2c1CCCC2	-2	88*	-59	4	3	9
O=C(CSc1ccccc1)Nc1cc(S(=O)(=O)N2CCOCC2)ccc1N1CCOCC1	59*	3	-26	4	-1	14
CC(O)C1CN=C(N)N1CCCCC1CCCCC1 (stereo not drawn)	x	3	x	7	x	x
Cc1cc(C(=O)N/N=C/c2cccc([N+](=O)[O-])c2)c2ccccc2n1	34*	x	-4	x	0	-6
Cc1ccc(NC(=O)C(OC(=O)c2ccc(C=O)cc2)c2ccccc2)cc1Cl (stereo not drawn)	1	90*	-18	-13	8	-9
CC1CN(C(C)CO)C(=O)c2cc(NS(=O)(=O)c3cccs3)ccc2OC1CN(C)C(=O)Nc1ccc(C(F)(F)F)cc1 (stereo not drawn)	x	-7	x	-7	x	x
CC(=O)OCC(=O)[C@@]1(O)C(C)CC2C3CCC4=CC(=O)C=C[C@]4(C)[C@@]3(F)C(O)C[C@@]21C (stereo partly drawn)	x	-5	x	4	x	x
O=S(=O)(Nc1cccc(-c2nc3cccnc3s2)c1)c1ccc2c(c1)OCCO2	0	93*	12	8	1	-3
OCCCCC#Cc1c(-c2ccsc2)sc2ccccc12	u	x	-12	x	-14	20
Cc1cc(C(=O)OC2C(Cc3ccccc3)NS(=O)(=O)C3CC4C=C[C@]23O4)ccc1[N+](=O)[O-] (stereo partly drawn)	x	-13	x	2	x	x
Cc1ccc(O)c(C2=NNC(c3ccc(Cl)cc3)C2)c1 (stereo not drawn)	u	17	-46	28	3	-8
Nc1nc(NCCOCCO)nc(N2CCCCCC2)c1[N+](=O)[O-]	0	94*	-4	86	16	8
O=C(CNC(=O)c1ccc(Br)o1)NCc1cccc(Cl)c1	1	-1	-8	0	-3	9
O=c1[nH]c(=O)n(C2OC(CO)C(O)C2O)cc1Br (stereo not drawn)	0	1	-7	3	-7	2
Cc1cc(SCC(=O)NCCN2C(=O)CSC2=O)nc2c(C)cccc12	37*	4	-16	6	0	24
SMILES	PfHsp40 yeast	Sa ugtP lethal	PrP UTR inh	RN4220 kill	BJeLR lethal	Y pestis TopoI
O=C(Nc1nc(-c2cccs2)cs1)c1ccc(Cl)s1	0	94*	-17	61	3	-8
CC(=O)OCC(=O)Nc1ccc([N+](=O)[O-])cc1Cl	-1	3	-12	3	-5	6
CCC1C(OC(=O)NCc2ccccc2)CC2CCN3C(=O)CCCC1C23 (stereo not drawn)	x	7	x	4	x	x
CCc1nc2ccccc2c(=O)n1NC(=O)c1c(O)c2ccccc2n(CC)c1=O	181*	30	3	14	2	40
COc1ccc(C2CC(=O)C=C(c3ccc(F)cc3OCc3ccccc3)C2)cc1OC (stereo not drawn)	x	13	x	-2	x	x
CCCCCOc1ccc(Br)cc1/C(C)=N/NC1=NCCN1	2	x	-40	x	81*	-9
COC(=O)C1=C(c2c(C)noc2C)CC2CCC1N2C(=O)N1CCC(C)CC1 (stereo not drawn)	x	-7	x	6	x	x
COC(=O)C1=C(c2ccc(C(C)=O)cc2)CC2CCC1N2C(=O)NCCCOC(C)C (stereo not drawn)	x	1	x	3	x	x
COc1cc(NC(=O)c2cc(C)on2)cc(C(=O)Nc2cccc(C(F)(F)F)c2)c1	50*	x	-15	x	-1	-3
O=C(N/N=C/c1cc([N+](=O)[O-])ccc1O)C1CC1	0	x	-9	x	2	5
CC(C)CC1NC(=O)C(C(C)C)NC(=O)c2cc([N+](=O)[O-])cc(I)c2NCCC(C(N)=O)NC1=O (stereo not drawn)	x	5	x	2	x	x
C=CCn1c(COc2ccccc2)nnc1SCC(=O)N/N=C/c1cc(Cl)ccc1O	44*	x	-13	x	-3	14
Cc1ccc(/C=C/C(=O)N2CCC(Cc3ccccc3)CC2)cc1	2	-5	-14	2	10	51*
Cc1ccc(C(C)C)c(OCc2ccc(C(=O)NN=Cc3ccc(O)c(O)c3)cc2)c1	x	100*	x	58	x	x
O=c1[nH]c(SCc2ccccc2Cl)nc2c1CCCC2	0	-16	10	3	1	5
CCc1ccc(/C=C2/SC(=S)N(CCC(=O)NCCCN3CCOCC3)C2=O)cc1	2	11	-18	2	106*	33
Cn1c2ccccc2c(=O)c2ccc(C#CC3(N)CCCCC3)cc21	-1	-16	-11	-25	-4	-7
Cc1noc(C)c1NC(=O)N(C)CC1Oc2ccc(NC(=O)NC(C)C)cc2C(=O)N(C(C)CO)CC1C (stereo not drawn)	x	3	x	4	x	x
COc1cc(/C=C2\SC(=S)N(NS(=O)(=O)c3ccccc3)C2=O)cc(OC)c1OC	41*	2	-17	15	-4	13
CC(C)CSC1=NSC2=NC(=O)/C(=C\c3cccs3)C(=N)N12	-1	4	-45	41	-13	-3
COc1cccc(N=Nc2ccc(O)c3ncccc23)c1	1	x	-2	x	66*	-38
CC(=O)Nc1ccc(NC(=O)COC(=O)c2ccc([N+](=O)[O-])o2)cc1	0	x	-7	x	x	8
COc1cc(C2CC(c3cccs3)=NN2C(=O)CCl)ccc1OC(F)F (stereo not drawn)	0	x	-4	x	96*	9
CCNc1ccc(Br)cc(C(=O)/C=C/c2ccc(Cl)cc2)c1=O	1	5	-24	1	-9	1
